# SIRT5 inh = SIRT5 desuccinylase inhibitors, primary screen, biochemical, fluorescence imaging, single point, set 5; 1.1% of 330,000 active; inhibition, % at 15 µM; Purified SirT5, succinyl-peptide AMC, trypsin-coupled fluorescence; AID 652115, 2013; in the data active = inhibition above about 15%
# Target sequence (Q9NXA8 whole entry, looked up): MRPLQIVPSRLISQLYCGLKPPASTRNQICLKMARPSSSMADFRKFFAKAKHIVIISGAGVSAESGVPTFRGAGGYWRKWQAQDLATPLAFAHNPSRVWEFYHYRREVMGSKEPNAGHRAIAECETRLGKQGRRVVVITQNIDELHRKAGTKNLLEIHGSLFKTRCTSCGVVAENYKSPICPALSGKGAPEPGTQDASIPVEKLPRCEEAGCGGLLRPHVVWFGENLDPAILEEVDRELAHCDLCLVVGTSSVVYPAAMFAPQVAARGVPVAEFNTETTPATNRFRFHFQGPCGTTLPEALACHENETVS
# Ecoli rRNA inh = reduced GFP signal of wild-type E. coli, primary screen, bacterial rRNA inhibitor project, GFP/RFP fluorescence, OD600, single point; E. coli WT GFP vs humanized-ribosome RFP mutants, 24 h; hits give low values; DMSO median 0, no signal -100; GFP signal change (wild-type ribosome), % (no concentration beside the values); 1.6% of 350,000 active;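 active = significant combined selectivity score with lowered wild-type GFP, culture density cut under 30%, mutant RFP and density less affected; inactive = any of these conditions unmet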
# PGC1a acetyl inh = inhibitors of PGC1a acetylation signal, primary screen, cell-based, U2OS, AlphaScreen, inhibitor mode | AlphaScreen anti-acetyl-lysine; with virally co-expressed GCN5 acetyltransferase | inhibition, % at 15.6 µM | 0.17% of 350,000 active | AID 651687, 2012;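 active = every replicate shows inhibition of at least 40%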;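 note: 0% = neutral control wells and 100% = positive control wells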
# LGR2 inh = inhibitors of bursicon-induced LGR2 CRE-luciferase signal, primary screen, cell-based, HEK293, CRE-luciferase reporter, bursicon stimulation. inhibition, % at 9.99 µM. bursicon-stimulated, 4 h. Drosophila bursicon receptor LGR2 (rickets). AID 720647, 2013. 0.35% of 380,000 active;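 active = drop in luminescence signal, shown as inhibition above about 50% in the replicate tests, limit read from the data, passing the limit was not always enough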;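 note: agonist challenge used bursicon conditioned medium at about half maximal strength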
# EWS-Fli block = EWS/Fli-driven NR0B1 reporter inhibitors, primary screen, A673 cells, NR0B1 luciferase, luminescence, MLPCN library; viability-normalised; inhibition, % at 12.6 µM; 0.67% of 350,000 active; AID 651661, 2012;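 active = mean inhibition of at least 50% after viability correction, with every replicate also passing that limit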;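 note: firefly luciferase signal divided by Alamar Blue viability fluorescence both relative to DMSO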
# PAX8 reporter = inhibitors of PAX8-driven TPO luciferase reporter, primary screen, RMG-I cells, single concentration; inhibition, % at 12.6 µM; 1.2% of 360,000 active; AID 652154, 2013; SteadyGlo, 24 h;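 active = mean replicate inhibition at least 60% with every replicate also reaching 60%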;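 note: luciferase light reporting Pax8 driven TPO promoter activity; plate controls were median of neutral control wells for no effect and mitoxantrone controls for full effect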
# * = called active by the depositor; nt = no result shown. Shown are actives, neighbours in structure and some others; about 3.4% of the full set was active somewhere.
SMILES,SIRT5 inh,Ecoli rRNA inh,PGC1a acetyl inh,LGR2 inh,EWS-Fli block,PAX8 reporter
N#Cc1ccsc1NC(=O)CSc1nnnn1-c1ccc(O)cc1,nt,-25.5*,11.4,-27.2,-12.7,-13.5
CC(C)Cn1c(N)c(C(=O)COC(=O)Cc2cccs2)c(=O)n(C)c1=O,-14.5,nt,-1.5,-2.2,6.4,nt
CO[C@@H]1CN(C)C(=O)c2ccc(NC(C)=O)cc2OC[C@H](C)N(C(=O)c2ccccc2)C[C@@H]1C,nt,-0.2,nt,nt,nt,nt
Cc1cc(C)nc(NS(=O)(=O)c2ccc(NC(=O)Nc3ccccc3)cc2)n1,-3.5,-6.9,96.8*,8.3,2.6,-6.1
CCCNC(=O)C[C@H]1CC[C@H]2[C@@H](COC[C@@H](O)CN2C(=O)Nc2c(C)noc2C)O1,3.3,2.0,6.4,-4.6,7.7,6.9
CC(C)NC(=O)N(C)C[C@H]1Oc2ncccc2C(=O)N(C)C[C@@H]1C,nt,-0.9,nt,nt,nt,nt
COc1ccc(NC(=O)N(C)C[C@@H]2OCc3ccccc3-c3c(n(C)c4ccccc34)C(=O)N([C@H](C)CO)C[C@@H]2C)cc1,-0.9,2.8,-4.7,nt,-8.4,nt
C[C@@H]1CN([C@H](C)CO)S(=O)(=O)c2ccc(C#Cc3cccc(F)c3)cc2O[C@@H]1CN(C)C(=O)NC1CCCCC1,17.4*,-0.5,12.3,3.7,11.6,82.5*
Cc1cccn2c(=O)c3cc(S(=O)(=O)c4ccc(F)cc4)c(=N)n(Cc4ccco4)c3nc12,-2.1,-3.7,nt,53.4*,15.1,-3.9
O=C(Nc1cc(F)ccc1F)N1CC(=O)N2[C@H](CO)[C@@H](c3ccc(C#CC4CCCC4)cc3)[C@H]2C1,3.2,-2.3,3.3,-3.7,nt,10.7
COc1ccc(S(=O)(=O)Nc2ccc3c(c2)CC(=O)N([C@@H](C)CO)C[C@H](C)[C@@H](CN(C)Cc2ccc(C(F)(F)F)cc2)O3)cc1,16.0*,-0.7,1.0,13.4,4.0,83.0*
CO[C@H]1CC[C@@H]2CCN(C)C(=O)CC3(CCCCC3)CN(C)C(=O)c3cccc(C#N)c3OC[C@H]1O2,-0.8,nt,nt,nt,6.0,-2.8
C[C@H]1CN([C@@H](C)CO)C(=O)c2cc(C#Cc3ccncc3)cnc2O[C@@H]1CN(C)C(=O)c1ccccc1F,7.6,-3.4,-5.8,27.2,3.4,9.2
CC(C)(C)C(=O)c1sc(Nc2ccccc2)nc1N,2.2,-39.1*,-23.6,-80.9,-119.7,nt
O=S(=O)(c1ccccc1)N1C[C@@H]2[C@H](c3ccccc31)[C@H](CO)N2Cc1ccccc1,0.1,-25.4*,-6.4,-1.3,5.2,11.0
CCCc1ccc(C(O)c2ncc(-c3cccc(F)c3)[nH]2)cc1 (stereo not given),-0.3,-61.4,42.6*,-52.6,-32.9,-62.4
O=C(O)c1cccc(-n2cccc2/C=C/[N+](=O)[O-])c1,15.3*,10.4,10.4,10.8,-9.7,10.7
O=C(C[C@H]1C=C[C@H](NS(=O)(=O)c2ccc(F)cc2)[C@H](CO)O1)NCc1ccccc1F,0.7,2.0,-0.3,12.6,4.5,nt
CCOC(=O)n1c(=O)n(C)c2ccc(Cl)cc21,19.7*,-3.4,4.7,9.7,3.1,-3.0
CC(C)(C)C1CCC(OCC(O)CN2CCN(c3ccccn3)CC2)CC1 (stereo not given),-1.1,-35.4*,0.8,-5.5,-0.6,1.3
C[C@@H]1CCCCO[C@@H](CN(C)Cc2ccccc2)[C@H](C)CN([C@H](C)CO)C(=O)c2cc(NS(=O)(=O)c3ccccc3)ccc2O1,3.8,1.1,0.8,-6.6,5.4,-3.1
